# Inconclusive results are not listed. Active and inactive are the calls of the source. The calls were made as follows: active = hit-call score of the fitted dose curve at least 0.9, where 1 is the maximum; inconclusive = response in the unintended direction; inactive = score below 0.9.
# Columns and labels:
# [1] = molecular target: human Vascular Endothelial Growth Factor Receptor 2 (VEGFR2), KDR (gene 3791) (UniProt P35968); experiment: NVS_ENZ_hVEGFR2: NovaScreen (NVS) Enzymatic Assay for human Vascular Endothelial Growth Factor Receptor 2 (VEGFR2) (AID 2283230)
# human Vascular Endothelial Growth Factor Receptor 2 (VEGFR2), KDR (gene 3791), sequence (P35968 whole entry, looked up): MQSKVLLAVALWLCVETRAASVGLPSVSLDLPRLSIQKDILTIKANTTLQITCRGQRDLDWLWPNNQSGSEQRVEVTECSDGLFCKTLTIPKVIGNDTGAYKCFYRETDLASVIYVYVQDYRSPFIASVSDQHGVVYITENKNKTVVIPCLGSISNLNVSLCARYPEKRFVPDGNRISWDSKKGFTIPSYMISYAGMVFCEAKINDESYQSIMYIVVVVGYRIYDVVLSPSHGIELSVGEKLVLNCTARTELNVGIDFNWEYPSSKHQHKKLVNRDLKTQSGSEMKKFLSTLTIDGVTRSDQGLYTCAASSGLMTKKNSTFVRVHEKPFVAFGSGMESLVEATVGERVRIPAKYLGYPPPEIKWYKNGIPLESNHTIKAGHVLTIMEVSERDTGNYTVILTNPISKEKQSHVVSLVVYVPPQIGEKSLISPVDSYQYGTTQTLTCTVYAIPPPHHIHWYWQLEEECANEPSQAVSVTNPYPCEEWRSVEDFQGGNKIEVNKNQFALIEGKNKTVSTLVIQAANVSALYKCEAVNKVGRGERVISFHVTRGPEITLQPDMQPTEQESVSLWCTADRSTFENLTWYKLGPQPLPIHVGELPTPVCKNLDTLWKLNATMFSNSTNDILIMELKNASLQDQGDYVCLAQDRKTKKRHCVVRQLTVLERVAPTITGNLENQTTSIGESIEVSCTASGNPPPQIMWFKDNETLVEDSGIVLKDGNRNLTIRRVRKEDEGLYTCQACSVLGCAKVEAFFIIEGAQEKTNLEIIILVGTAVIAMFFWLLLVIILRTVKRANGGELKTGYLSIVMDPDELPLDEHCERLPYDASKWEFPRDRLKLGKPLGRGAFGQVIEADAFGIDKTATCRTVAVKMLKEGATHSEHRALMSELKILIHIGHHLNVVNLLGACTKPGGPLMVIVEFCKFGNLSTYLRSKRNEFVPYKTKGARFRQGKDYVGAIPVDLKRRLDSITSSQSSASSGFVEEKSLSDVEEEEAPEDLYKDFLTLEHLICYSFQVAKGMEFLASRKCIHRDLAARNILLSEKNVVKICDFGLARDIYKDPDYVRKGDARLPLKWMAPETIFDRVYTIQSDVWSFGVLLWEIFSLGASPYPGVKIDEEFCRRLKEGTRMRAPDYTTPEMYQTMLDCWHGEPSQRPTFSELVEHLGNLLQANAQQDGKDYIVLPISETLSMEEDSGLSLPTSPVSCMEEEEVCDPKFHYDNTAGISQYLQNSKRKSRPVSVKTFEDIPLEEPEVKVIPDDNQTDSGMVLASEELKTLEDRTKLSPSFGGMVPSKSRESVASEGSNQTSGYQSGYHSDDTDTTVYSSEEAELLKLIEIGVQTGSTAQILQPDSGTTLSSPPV
# Procedure, shortened: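 Cell-free recombinant VEGFR2 kinase, fluorescent substrate with electrophoretic mobility-shift separation; read 1 h after dosing. Screened at 25 uM in duplicate, hits to concentration-response up to 50 uM; loss-of-signal versus DMSO.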
# [2] = molecular target: Adenosine receptor A1 (Bos taurus) (UniProt P28190); experiment: NVS_GPCR_bAdoR_NonSelective: NovaScreen (NVS) G Protein-Coupled Receptor Assay for bovine Adenosine Receptor (AdoR), Non-selective Binding (AID 2283244)
# Adenosine receptor A1 (Bos taurus), sequence (P28190 whole entry, looked up): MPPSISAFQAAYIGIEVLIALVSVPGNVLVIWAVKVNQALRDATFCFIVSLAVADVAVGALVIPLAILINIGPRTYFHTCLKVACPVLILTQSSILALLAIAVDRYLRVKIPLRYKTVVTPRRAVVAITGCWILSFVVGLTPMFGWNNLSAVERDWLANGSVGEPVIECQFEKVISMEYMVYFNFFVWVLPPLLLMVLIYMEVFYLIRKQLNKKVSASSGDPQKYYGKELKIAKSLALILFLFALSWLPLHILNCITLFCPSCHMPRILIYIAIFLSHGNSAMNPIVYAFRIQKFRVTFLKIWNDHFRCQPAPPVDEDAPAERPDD
# Procedure, shortened: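 Bovine striatal membranes, radioligand displacement binding, 1 h after dosing, filter-based scintillation counting. Screened in duplicate at 25 uM, then concentration-response up to 50 uM; loss of specific binding relative to DMSO.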
# [3] = molecular target: human Vascular Endothelial Growth Factor Receptor 3 (VEGFR3), FLT4 (gene 2324) (UniProt P35916); experiment: NVS_ENZ_hVEGFR3: NovaScreen (NVS) Enzymatic Assay for human Vascular Endothelial Growth Factor Receptor 3 (VEGFR3) (AID 2283229)
# Procedure, shortened: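 Cell-free recombinant VEGFR3 kinase reaction with fluorescent substrate, read 1 h after dosing by electrophoretic mobility shift separation of substrate and product. Single-concentration duplicate screen at 25 uM, then concentration-response up to 50 uM; loss of activity versus DMSO.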
# [4] = molecular target: bovine Dopamine Receptor (DR), Non-selective Binding, DRD1 (gene 281125) (UniProt Q95136); experiment: NVS_GPCR_bDR_NonSelective: NovaScreen (NVS) G Protein-Coupled Receptor Assay for bovine Dopamine Receptor (DR), Non-selective Binding (AID 2283241)
# bovine Dopamine Receptor (DR), Non-selective Binding, DRD1 (gene 281125), sequence (Q95136 whole entry, looked up): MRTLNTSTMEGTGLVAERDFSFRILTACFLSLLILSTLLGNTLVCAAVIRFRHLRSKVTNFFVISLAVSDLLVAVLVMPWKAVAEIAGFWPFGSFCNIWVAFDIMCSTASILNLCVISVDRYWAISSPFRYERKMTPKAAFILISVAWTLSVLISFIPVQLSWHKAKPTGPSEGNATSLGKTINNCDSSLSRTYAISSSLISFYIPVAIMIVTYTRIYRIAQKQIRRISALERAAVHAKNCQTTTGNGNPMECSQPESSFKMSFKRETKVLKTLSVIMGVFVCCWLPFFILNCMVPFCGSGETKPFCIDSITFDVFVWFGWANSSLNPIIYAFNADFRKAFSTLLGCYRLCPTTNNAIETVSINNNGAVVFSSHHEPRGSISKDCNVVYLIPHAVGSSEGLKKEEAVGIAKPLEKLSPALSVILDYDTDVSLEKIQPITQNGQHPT
# Procedure, shortened: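 Bovine striatal membranes; radioligand displacement read by filtration and scintillation counting 1 h after dosing, loss of signal vs DMSO. Screened in duplicate at 25 uM, then concentration-response for hits.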
# [5] = molecular target: rabbit Imidazoline 2 Central (I2C), CKB (gene 100009085) (UniProt P00567); experiment: NVS_ENZ_rabI2C: NovaScreen (NVS) Enzymatic Assay for rabbit Imidazoline 2 Central (I2C) (AID 2283228)
# rabbit Imidazoline 2 Central (I2C), CKB (gene 100009085), sequence (P00567 whole entry, looked up): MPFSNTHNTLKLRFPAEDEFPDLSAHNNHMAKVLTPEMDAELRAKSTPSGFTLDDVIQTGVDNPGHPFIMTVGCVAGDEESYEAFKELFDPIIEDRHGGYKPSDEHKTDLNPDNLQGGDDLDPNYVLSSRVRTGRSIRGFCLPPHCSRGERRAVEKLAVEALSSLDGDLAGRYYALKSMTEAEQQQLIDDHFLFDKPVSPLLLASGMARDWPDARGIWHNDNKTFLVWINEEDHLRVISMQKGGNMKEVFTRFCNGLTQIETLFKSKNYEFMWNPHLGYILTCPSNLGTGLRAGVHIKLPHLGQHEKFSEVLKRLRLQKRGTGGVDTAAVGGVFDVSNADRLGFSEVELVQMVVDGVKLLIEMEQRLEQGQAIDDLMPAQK
# Procedure, shortened: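 Rabbit brain membranes, cell-free; readout by filter-based scintillation counting 1.5 hours after dosing, loss of signal vs DMSO. Initial duplicate test at 25 uM, then concentration-response with 50 uM top concentration.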
# [6] = molecular target: rat Constitutive Nitric Oxide Synthase (CNOS), Nos1 (gene 24598) (UniProt P29476); experiment: NVS_ENZ_rCNOS: NovaScreen (NVS) Enzymatic Assay for rat Constitutive Nitric Oxide Synthase (CNOS) (AID 2283236)
# rat Constitutive Nitric Oxide Synthase (CNOS), Nos1 (gene 24598), sequence (P29476 whole entry, looked up): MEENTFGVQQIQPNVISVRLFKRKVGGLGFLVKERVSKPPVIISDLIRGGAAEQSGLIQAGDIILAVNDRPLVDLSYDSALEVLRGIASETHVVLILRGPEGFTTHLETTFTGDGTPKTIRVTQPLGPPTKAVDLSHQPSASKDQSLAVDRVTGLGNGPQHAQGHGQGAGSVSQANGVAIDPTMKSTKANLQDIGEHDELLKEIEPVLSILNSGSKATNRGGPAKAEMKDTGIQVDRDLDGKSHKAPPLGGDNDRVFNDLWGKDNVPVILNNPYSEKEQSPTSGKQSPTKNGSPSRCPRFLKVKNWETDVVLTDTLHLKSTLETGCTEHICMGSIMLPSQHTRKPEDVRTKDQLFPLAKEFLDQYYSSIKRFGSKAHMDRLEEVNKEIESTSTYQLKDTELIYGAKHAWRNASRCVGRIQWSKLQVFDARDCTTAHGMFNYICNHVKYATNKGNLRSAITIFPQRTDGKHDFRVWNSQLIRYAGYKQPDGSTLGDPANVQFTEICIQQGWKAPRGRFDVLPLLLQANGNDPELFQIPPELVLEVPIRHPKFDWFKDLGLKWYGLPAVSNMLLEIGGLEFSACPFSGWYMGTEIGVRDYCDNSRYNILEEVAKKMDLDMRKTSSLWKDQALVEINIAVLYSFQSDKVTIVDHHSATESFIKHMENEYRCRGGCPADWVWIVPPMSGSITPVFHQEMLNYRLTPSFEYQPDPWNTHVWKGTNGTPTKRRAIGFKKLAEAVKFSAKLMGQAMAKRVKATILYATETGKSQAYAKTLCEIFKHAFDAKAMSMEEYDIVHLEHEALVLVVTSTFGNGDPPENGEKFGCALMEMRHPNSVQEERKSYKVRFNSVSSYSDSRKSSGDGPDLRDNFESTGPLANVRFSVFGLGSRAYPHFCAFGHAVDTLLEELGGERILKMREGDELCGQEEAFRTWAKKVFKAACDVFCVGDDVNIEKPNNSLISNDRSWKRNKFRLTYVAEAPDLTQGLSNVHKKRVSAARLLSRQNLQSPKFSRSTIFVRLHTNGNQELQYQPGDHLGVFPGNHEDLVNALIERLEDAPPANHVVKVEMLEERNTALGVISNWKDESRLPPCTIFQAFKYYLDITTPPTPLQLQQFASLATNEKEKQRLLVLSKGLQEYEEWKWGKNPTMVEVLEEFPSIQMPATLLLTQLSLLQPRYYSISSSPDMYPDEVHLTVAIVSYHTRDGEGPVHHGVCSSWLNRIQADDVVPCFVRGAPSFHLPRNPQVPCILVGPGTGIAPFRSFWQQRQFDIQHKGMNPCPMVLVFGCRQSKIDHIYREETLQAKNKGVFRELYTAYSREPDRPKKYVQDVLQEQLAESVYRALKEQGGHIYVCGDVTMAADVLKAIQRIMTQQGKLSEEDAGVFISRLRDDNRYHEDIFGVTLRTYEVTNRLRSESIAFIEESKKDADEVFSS
# Procedure, shortened: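 Enzyme activity in rat brain membrane preparation, read 1 h after dosing by filter-based radiometric scintillation counting. Primary screen in duplicate at 25 uM; actives (e.g., ≥30% inhibition) then run in concentration-response up to 50 uM.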
smiles,measurement,setting,value
Cc1ccc(S(=O)(=O)NC(=O)NN2CCCCCC2)cc1,outcome,[1],inactive
CCCOc1ccc(S(=O)(=O)N2CCN(CC)CC2)cc1-c1nc2c(CC)n(Cc3ccccn3)nc2c(=O)[nH]1,outcome,[2],inactive
OCCOCCOCCO,outcome,[3],inactive
COS(C)(=O)=O,outcome,[4],inactive
NC(=O)N(O)[C@@H]1COc2cc(OCc3ccccc3)ccc21,AC50,[5],19.9 µM (active)
O=S(=O)(O)c1ccc(N=Nc2c(O)ccc3cc(S(=O)(=O)O)ccc23)cc1,AC50,[6],25 µM (active)
